Assay results as given in PubChem BioAssay (NCI).
Several values for one entry are separate records, joined by “and”; a condition that tells them apart may be missing. Equal values may be shown once. About 83,000 compounds went through this panel and 20% of them were active in at least one assay; those are over-represented in the sample as a whole.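 Plates (96-well) were seeded with cells, treated with compound at one concentration, and incubated for 48 hours before percent growth was determined.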 Activity calls are given as the source filed them. Rule for the calls: active = growth percent below 10; inactive = the rest.

How the values were obtained:
Assay in all cases: NCI-60 one-dose screen, 48 h (100 = growth as untreated, 0 = no growth, -100 = all killed)
T-47D breast = test system: T-47D breast
BT-549 breast = test system: BT-549 breast
MDA-MB-435 melanoma = test system: MDA-MB-435 melanoma
SW-620 colon = test system: SW-620 colon
MCF7 breast = test system: MCF7 breast
HCT-116 colon = test system: HCT-116 colon
HCC-2998 colon = test system: HCC-2998 colon
KM12 colon = test system: KM12 colon

Measured: growth

O=[N+]([O-])c1ccc(S(=O)Cc2ccccc2)c([N+](=O)[O-])c1 (stereo not given)
active: SW-620 colon; 10 µM unless noted -71.3% and -38.1% | HCT-116 colon; 10 µM unless noted -88.5% and -82.3%
29.7% (inactive) and -21.4% (active): T-47D breast; 10 µM unless noted
inactive: BT-549 breast; 10 µM unless noted 66.3% and 67.5% | MDA-MB-435 melanoma; 10 µM unless noted 76.2% and 78% | HCC-2998 colon; 10 µM unless noted 97.2% and 97.5% | KM12 colon; 10 µM unless noted 77.1% and 101%
41.1% (inactive) and 5.89% (active): MCF7 breast; 10 µM unless noted

CCN(Cc1ccccc1)c1ccc(/C=C2\COc3ccccc3C2=O)cc1
inactive: T-47D breast; 10 µM 78.3% | T-47D breast; 100 µM 12.3% | BT-549 breast; 10 µM 95.6% | BT-549 breast; 100 µM 16.3% | MDA-MB-435 melanoma; 10 µM 95.7% | SW-620 colon; 10 µM 87.4% | SW-620 colon; 100 µM 28.1% | MCF7 breast; 10 µM 81.5% | MCF7 breast; 100 µM 17.5% | HCT-116 colon; 10 µM 86.1% | HCT-116 colon; 100 µM 30.8% | HCC-2998 colon; 10 µM 102% | HCC-2998 colon; 100 µM 66.8% | KM12 colon; 10 µM 98.3% | KM12 colon; 100 µM 21.8%
active: MDA-MB-435 melanoma; 100 µM -44.7%

CC(=O)/C=C/c1ccc(N(C)Cc2ccc(C(C)(C)C)cc2)cc1
active: T-47D breast; 100 µM -53.9% | BT-549 breast; 100 µM -90.8% | MDA-MB-435 melanoma; 100 µM -54.3% | SW-620 colon; 100 µM -53.5% | MCF7 breast; 100 µM -22.6% | HCT-116 colon; 100 µM -66.2% | HCC-2998 colon; 100 µM -41.2% | KM12 colon; 100 µM -45.7%
inactive: T-47D breast; 10 µM 62.5% | BT-549 breast; 10 µM 101% | MDA-MB-435 melanoma; 10 µM 88.5% | SW-620 colon; 10 µM 88.5% | MCF7 breast; 10 µM 80.3% | HCT-116 colon; 10 µM 79.9% | HCC-2998 colon; 10 µM 99.6% | KM12 colon; 10 µM 95.5%

COc1ccc(-c2cc(-c3cc(OC)c(OC)c(OC)c3)c(C#N)c(=O)n2CCCCC(=O)O)cc1
inactive: T-47D breast; 10 µM unless noted 72.6% | BT-549 breast; 10 µM unless noted 102% | MDA-MB-435 melanoma; 10 µM unless noted 80.2% | SW-620 colon; 10 µM unless noted 98% | MCF7 breast; 10 µM unless noted 93.2% | HCT-116 colon; 10 µM unless noted 94.1% | HCC-2998 colon; 10 µM unless noted 105% | KM12 colon; 10 µM unless noted 94.6%

N#Cc1cc(-c2ccnc(Nc3ccc(NC(=O)CCl)cc3)n2)ccc1N1CCCC1
active: T-47D breast; 10 µM unless noted -68.2% | BT-549 breast; 10 µM unless noted -65% | MDA-MB-435 melanoma; 10 µM unless noted -47.6% | SW-620 colon; 10 µM unless noted -36.9% | MCF7 breast; 10 µM unless noted -19.1% | HCT-116 colon; 10 µM unless noted -37.2% | HCC-2998 colon; 10 µM unless noted -79.5% | KM12 colon; 10 µM unless noted -11.6%

Cc1ccc(/C=C/c2c(C(=O)/C=C/c3ccccc3)c(C)nc3ccccc23)cc1
inactive: T-47D breast; 10 µM unless noted 16.1% | BT-549 breast; 10 µM unless noted 41.5% | MCF7 breast; 10 µM unless noted 12.6% | HCC-2998 colon; 10 µM unless noted 20.6% | KM12 colon; 10 µM unless noted 13.1%
active: MDA-MB-435 melanoma; 10 µM unless noted -45.4% | SW-620 colon; 10 µM unless noted 3.35% | HCT-116 colon; 10 µM unless noted -54.7%

BrC1=C(Br)C(Br)(Br)C(Br)=C1Br
inactive: T-47D breast; 10 µM unless noted 77.9% | BT-549 breast; 10 µM unless noted 88.9% | MDA-MB-435 melanoma; 10 µM unless noted 75.6% | SW-620 colon; 10 µM unless noted 80.1% | MCF7 breast; 10 µM unless noted 50% | HCT-116 colon; 10 µM unless noted 65.1% | HCC-2998 colon; 10 µM unless noted 103% | KM12 colon; 10 µM unless noted 103%

COCCn1cc(-c2csc(-c3cn(C)c4ccc(F)cc34)n2)c2cccnc21
inactive: T-47D breast; 10 µM unless noted 25.2% | BT-549 breast; 10 µM unless noted 63.8% | MDA-MB-435 melanoma; 10 µM unless noted 40.8% | SW-620 colon; 10 µM unless noted 37.6% | MCF7 breast; 10 µM unless noted 25.9% | HCT-116 colon; 10 µM unless noted 75.5% | HCC-2998 colon; 10 µM unless noted 49.6% | KM12 colon; 10 µM unless noted 40%

Nc1ccc(/C=N/Nc2ccnc3c(N)cccc23)c2cccnc12
active: T-47D breast; 10 µM unless noted -39.5% | BT-549 breast; 10 µM unless noted -37.2% | MDA-MB-435 melanoma; 10 µM unless noted -84.1% | SW-620 colon; 10 µM unless noted -28.3% | MCF7 breast; 10 µM unless noted -47.1% | HCT-116 colon; 10 µM unless noted -93.1% | KM12 colon; 10 µM unless noted 0.438%
inactive: HCC-2998 colon; 10 µM unless noted 41.5%

COc1ccc(-c2cc(=O)c3c(O)cc(O)cc3o2)cc1
inactive: T-47D breast; 10 µM unless noted 101% and 100% | BT-549 breast; 10 µM unless noted 109% | MDA-MB-435 melanoma; 10 µM unless noted 96.3% and 96.5% | SW-620 colon; 10 µM unless noted 106% and 105% | MCF7 breast; 10 µM unless noted 117% and 106% | HCT-116 colon; 10 µM unless noted 103% and 94.5% | HCC-2998 colon; 10 µM unless noted 102% and 104% | KM12 colon; 10 µM unless noted 91% and 93.1%

CCOC(=O)CCCn1c(-c2ccccc2)cc(-c2ccccc2)c(C#N)c1=O
inactive: T-47D breast; 10 µM unless noted 93.6% | BT-549 breast; 10 µM unless noted 93.9% | MDA-MB-435 melanoma; 10 µM unless noted 50% | SW-620 colon; 10 µM unless noted 88.3% | MCF7 breast; 10 µM unless noted 89.6% | HCT-116 colon; 10 µM unless noted 75.5% | HCC-2998 colon; 10 µM unless noted 98.2% | KM12 colon; 10 µM unless noted 83.4%

COc1ccc(/C=N/C2=C(C#N)C(c3ccccc3)c3c(ccc4ccccc34)O2)cc1 (stereo not given)
active: MDA-MB-435 melanoma; 10 µM unless noted -59.2%
inactive: T-47D breast; 10 µM unless noted 36.3% | BT-549 breast; 10 µM unless noted 35.7% | SW-620 colon; 10 µM unless noted 29.4% | MCF7 breast; 10 µM unless noted 15.4% | HCT-116 colon; 10 µM unless noted 24.8% | HCC-2998 colon; 10 µM unless noted 48.8% | KM12 colon; 10 µM unless noted 29.1%

C#Cc1cc(C(=O)Nc2ccc(CN3CCN(C)CC3)c(C(F)(F)F)c2)ccc1C
inactive: T-47D breast; 10 µM unless noted 79% | BT-549 breast; 10 µM unless noted 101% | MDA-MB-435 melanoma; 10 µM unless noted 28.1% | SW-620 colon; 10 µM unless noted 81.3% | MCF7 breast; 10 µM unless noted 70.1% | HCT-116 colon; 10 µM unless noted 47.8% | HCC-2998 colon; 10 µM unless noted 90.2% | KM12 colon; 10 µM unless noted 70.3%
